Data from PubChem BioAssay AID588689 (Southern Research Specialized Biocontainment Screening …, 2011).
The whole screen tested about 340,000 compounds, of which about 1,000 (0.29%) were called active. Rule as the data show it: inconclusive = inhibition above about 29% without an active follow-up result; inactive = below that. The list is a sample of the results. Entries with a potency or affinity are not part of this list.

These molecules were tested against Genome polyprotein (Dengue virus type 2 (strain 16681-PDK53)) (UniProt P29991) (assay: flavivirus cap methylation enzyme inhibition – biochemical, confirmation dose response, primary screen (AID 588689)). Conditions: Dengue-2 NS5 methyltransferase capping enzyme assay, at 25 µM, hits give high values.
Genome polyprotein (Dengue virus type 2 (strain 16681-PDK53)), sequence (P29991 whole entry, looked up): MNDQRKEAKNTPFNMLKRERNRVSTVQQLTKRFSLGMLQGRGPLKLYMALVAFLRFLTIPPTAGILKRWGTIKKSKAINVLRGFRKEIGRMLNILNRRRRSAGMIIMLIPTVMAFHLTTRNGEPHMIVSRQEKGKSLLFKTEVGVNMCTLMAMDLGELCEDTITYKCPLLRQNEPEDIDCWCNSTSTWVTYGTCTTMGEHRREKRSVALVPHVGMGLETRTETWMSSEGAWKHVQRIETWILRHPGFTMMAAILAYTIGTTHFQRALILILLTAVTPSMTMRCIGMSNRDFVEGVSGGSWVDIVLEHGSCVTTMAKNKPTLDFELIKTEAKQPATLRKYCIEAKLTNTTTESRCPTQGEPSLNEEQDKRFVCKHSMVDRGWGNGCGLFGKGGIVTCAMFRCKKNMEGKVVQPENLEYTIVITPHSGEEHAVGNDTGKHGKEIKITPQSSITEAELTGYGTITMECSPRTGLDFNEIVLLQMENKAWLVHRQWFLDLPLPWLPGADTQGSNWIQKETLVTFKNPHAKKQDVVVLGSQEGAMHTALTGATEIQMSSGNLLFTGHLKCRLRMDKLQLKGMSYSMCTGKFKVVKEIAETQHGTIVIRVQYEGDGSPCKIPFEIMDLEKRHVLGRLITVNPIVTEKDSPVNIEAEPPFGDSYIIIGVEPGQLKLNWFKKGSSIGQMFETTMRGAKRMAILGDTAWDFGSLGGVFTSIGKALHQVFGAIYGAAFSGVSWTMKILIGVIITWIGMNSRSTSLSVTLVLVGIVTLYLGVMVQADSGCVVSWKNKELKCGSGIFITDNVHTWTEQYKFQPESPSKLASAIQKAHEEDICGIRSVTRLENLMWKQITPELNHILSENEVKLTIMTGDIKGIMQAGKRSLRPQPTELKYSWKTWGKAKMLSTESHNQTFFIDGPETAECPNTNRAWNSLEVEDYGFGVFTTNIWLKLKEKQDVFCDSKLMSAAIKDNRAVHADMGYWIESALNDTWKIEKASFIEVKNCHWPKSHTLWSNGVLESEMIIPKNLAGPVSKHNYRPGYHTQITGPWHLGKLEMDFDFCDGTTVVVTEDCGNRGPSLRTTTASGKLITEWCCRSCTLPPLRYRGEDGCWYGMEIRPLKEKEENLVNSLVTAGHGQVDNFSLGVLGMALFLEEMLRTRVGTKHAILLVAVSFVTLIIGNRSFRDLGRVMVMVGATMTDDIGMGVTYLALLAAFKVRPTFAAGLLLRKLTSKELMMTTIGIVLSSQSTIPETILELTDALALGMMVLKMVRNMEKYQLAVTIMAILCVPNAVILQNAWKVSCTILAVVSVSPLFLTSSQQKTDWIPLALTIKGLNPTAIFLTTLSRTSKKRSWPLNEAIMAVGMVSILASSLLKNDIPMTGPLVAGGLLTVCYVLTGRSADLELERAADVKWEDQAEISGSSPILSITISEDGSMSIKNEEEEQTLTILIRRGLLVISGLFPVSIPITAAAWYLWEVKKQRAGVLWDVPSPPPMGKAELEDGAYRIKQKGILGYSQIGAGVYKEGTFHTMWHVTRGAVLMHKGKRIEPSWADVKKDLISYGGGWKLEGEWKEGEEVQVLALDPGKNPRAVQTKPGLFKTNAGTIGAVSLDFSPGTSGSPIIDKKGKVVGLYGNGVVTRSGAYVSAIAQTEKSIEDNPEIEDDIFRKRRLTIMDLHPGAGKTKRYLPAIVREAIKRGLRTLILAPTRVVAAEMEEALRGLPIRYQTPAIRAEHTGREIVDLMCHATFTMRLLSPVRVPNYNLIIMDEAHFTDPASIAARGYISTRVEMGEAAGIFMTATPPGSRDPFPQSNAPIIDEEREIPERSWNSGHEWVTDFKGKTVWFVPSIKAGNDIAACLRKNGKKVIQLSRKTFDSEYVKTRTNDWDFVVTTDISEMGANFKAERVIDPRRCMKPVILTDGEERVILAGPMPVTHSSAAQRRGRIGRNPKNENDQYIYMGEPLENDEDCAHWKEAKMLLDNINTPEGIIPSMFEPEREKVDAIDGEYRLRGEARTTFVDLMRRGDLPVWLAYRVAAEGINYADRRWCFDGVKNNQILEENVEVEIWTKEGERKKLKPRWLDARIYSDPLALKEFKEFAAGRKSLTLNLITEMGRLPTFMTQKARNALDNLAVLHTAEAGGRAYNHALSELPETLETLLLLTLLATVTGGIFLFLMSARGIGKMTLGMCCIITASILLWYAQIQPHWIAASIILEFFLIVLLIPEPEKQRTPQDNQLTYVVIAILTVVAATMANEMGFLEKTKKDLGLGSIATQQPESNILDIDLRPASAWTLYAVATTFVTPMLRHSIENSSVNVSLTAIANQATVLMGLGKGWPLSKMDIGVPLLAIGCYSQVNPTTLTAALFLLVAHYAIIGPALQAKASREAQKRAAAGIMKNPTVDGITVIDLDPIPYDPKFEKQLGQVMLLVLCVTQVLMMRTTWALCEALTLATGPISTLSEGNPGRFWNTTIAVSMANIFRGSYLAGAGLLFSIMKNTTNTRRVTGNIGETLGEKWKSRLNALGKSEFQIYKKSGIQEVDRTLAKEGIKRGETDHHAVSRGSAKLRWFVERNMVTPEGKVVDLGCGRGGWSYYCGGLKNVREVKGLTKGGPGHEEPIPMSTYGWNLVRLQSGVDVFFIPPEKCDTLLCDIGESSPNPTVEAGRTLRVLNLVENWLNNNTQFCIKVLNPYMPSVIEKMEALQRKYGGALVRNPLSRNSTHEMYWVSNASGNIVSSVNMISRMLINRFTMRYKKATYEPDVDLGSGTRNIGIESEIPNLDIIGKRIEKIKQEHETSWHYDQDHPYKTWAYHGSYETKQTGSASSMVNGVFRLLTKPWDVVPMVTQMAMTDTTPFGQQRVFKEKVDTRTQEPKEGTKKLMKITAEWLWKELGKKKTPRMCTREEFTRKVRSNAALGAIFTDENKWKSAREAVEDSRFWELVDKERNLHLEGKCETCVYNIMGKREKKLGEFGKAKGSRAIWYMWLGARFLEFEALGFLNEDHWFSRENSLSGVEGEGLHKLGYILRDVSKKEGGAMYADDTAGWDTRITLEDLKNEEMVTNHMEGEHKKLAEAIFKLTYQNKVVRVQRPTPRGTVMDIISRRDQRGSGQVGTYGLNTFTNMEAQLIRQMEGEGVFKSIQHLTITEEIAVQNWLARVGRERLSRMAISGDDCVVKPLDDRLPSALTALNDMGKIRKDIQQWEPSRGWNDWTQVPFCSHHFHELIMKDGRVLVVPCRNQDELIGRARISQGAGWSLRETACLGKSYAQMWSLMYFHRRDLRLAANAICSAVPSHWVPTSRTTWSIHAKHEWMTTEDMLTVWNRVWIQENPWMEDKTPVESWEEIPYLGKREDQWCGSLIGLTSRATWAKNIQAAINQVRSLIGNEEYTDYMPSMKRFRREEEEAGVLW

inhibition, inactive:
Cc1ccc(NC(=O)c2cc(-c3cc(Cl)ccc3O)n[nH]2)cc1C -6.12%
COc1cccc(N2CCN(C(=O)CNC(=O)c3sc4ccccc4c3Cl)CC2)c1 -1.29%
O=C1CN(C(=O)COC(=O)c2ccccc2NCc2ccco2)c2ccccc2N1 -4.76%
CCOC(=O)c1c(C)[nH]c(C(=O)OCC(=O)N(CC(C)C)C2CCS(=O)(=O)C2)c1C (configuration not stated) 4.1%
Cc1c(N(C)C(=O)c2ccccc2F)c(=O)n(-c2ccccc2)n1C 2.15%
COc1cccc(C(NC(=O)c2ccccc2F)NC(=O)c2ccccc2F)c1 -5.64%
CC(=NCCCNC1CCCCC1)C1=C(O)CC(C)(C)CC1=O 10.2%
O=C(NC1CCCc2ccccc21)C1CCN(c2c3c(nc4ncnn24)CCC3)CC1 (configuration not stated) -6.95%
O=C(O)C(Cc1ccccc1)N1C(=O)CCC1=O (configuration not stated) -3.06%
O=C(O)C(Cc1ccc(O)cc1)N1C(=O)c2c(Cl)c(Cl)c(Cl)c(Cl)c2C1=O (configuration not stated) 16.9%
O=C(O)C(Cc1ccccc1)N1C(=O)c2cccc3cccc(c23)C1=O (configuration not stated) -2.21%
O=C(O)C(Cc1ccccc1)N1C(=O)c2ccccc2C1=O (configuration not stated) -1.57%
Cc1cccc(C)c1NC(=O)C(c1ccc([N+](=O)[O-])cc1)N1CCCCC1 (configuration not stated) -3.23%
Cc1onc(-c2ccccc2Cl)c1C(=O)Nc1ccc(-c2nnc3n2CCCCC3)cc1 9.09%
O=C(CNC(=O)c1cccs1)Nc1ccncc1 1.47%
Cc1cc(C(C)(C)C)oc1C(=O)N(CC(=O)NC1CCCC1)c1cccc(C(F)(F)F)c1 -5.56%
CCOC(=O)c1[nH]c2ccccc2c1NC(C)=O 1.39%
Cc1[nH][nH]c(=O)c1C(c1cc(Br)ccc1O)c1c(C)[nH][nH]c1=O 0%
O=C(CC(c1ccccc1)c1cc(Br)ccc1O)N1CCCC1 (configuration not stated) -0.78%
CCc1c(C(=O)O)[nH]c2ccc(Br)cc12 7.42%
CCOc1ccccc1NC(=O)CSCC(=O)Nc1ccccc1 0%
CCOC(=O)N1CCN(CC(O)COCC2=CCC3CC2C3(C)C)CC1 (configuration not stated) 6.09%
C[C@@H](C(=O)Nc1ccc2ccccc2c1)[C@H]1C[C@]1(C)[C@H](NC(=O)OCc1ccccc1)c1ccccc1 4.76%
CCOC(=O)N1CCN(S(=O)(=O)N2CCCC(C(=O)NCc3ccccc3Cl)C2)CC1 (configuration not stated) -6.21%
CC(NC(=O)C1CCC1)c1ccc(Cl)cc1 (configuration not stated) -3.24%
COCc1cc(C)nc(N/N=C/c2ccc(-c3ccc(Cl)cc3[N+](=O)[O-])o2)c1C#N 0.9%
Cc1ccc(-c2ccc(/C=N/N3C(=O)C4C5C=CC(C6CC56)C4C3=O)o2)c([N+](=O)[O-])c1 (configuration not stated) -2.05%
Cc1ccc(-c2ccc(/C=N/N3C(=O)C4C5C=CC(CC5)C4C3=O)o2)c([N+](=O)[O-])c1 (configuration not stated) 4.83%
O=C1C2C3C=CC(C4CC34)C2C(=O)N1/N=C/c1ccc(-c2ccc(Cl)cc2[N+](=O)[O-])o1 (configuration not stated) 0%
Cc1nc2ccccn2c1C(=O)N/N=C/c1ccccc1Cl 0.65%
CCCCOc1ccc(-c2cnc3ccccc3n2)cc1 1.6%
Cc1cc(N2CCC(C(=O)NCC3CC3)CC2)nc(-c2ccccc2)n1 -10.6%
COC(=O)N(C)C[C@H]1OCc2cnnn2CCCC(=O)N([C@@H](C)CO)C[C@@H]1C 0%
CC1=NOC(=O)/C1=C\c1ccc(-c2ccc(Br)cc2)o1 24.5%
CC1(C)OC(=O)C(=Cc2ccc(-c3ccc(Cl)c(C(=O)O)c3)o2)C(=O)O1 -35.6%
CC1=NOC(=O)/C1=C\c1ccc(-c2ccccc2Br)o1 3.96%
CC1=NOC(=O)/C1=C/c1ccc(-c2ccc(Cl)cc2)o1 19%
CC(C)N1C(=O)S/C(=C\c2ccc(-c3ccc(Cl)c(C(=O)O)c3)o2)C1=O 9.54%
CC1=NOC(=O)/C1=C\c1ccc(-c2cccc(Cl)c2)o1 6.14%
CC(=O)N(c1ccccc1)c1nc2ccccc2s1 -3.1%
O=C(CNCc1ccccc1Cl)Nc1ccc(C(=O)N2CCCCC2)cc1 -14.1%
CNC(=O)c1ccsc1NC(=O)CS(=O)(=O)c1ccc(F)cc1 -0.55%
CCN1CCN(CCCN(Cc2ccco2)C(=S)Nc2cccc(Cl)c2C)CC1 5.26%
Nc1cc(=O)[nH]c(SCC(=O)Nc2cccnc2Cl)n1 11.6%
O=C1NN(c2ccc(Br)cc2)C(=O)/C1=C\c1ccc(O)cc1O -25.4%
COc1cccc(/C=C2\CCc3ccccc3C2=O)c1 1.96%
N#C/C(=C\c1cccc(OC(=O)c2cccs2)c1)C(N)=O -25%
COc1cc(C=C2C(=O)c3ccccc3C2=O)cc(OC)c1 18%
O=C1OC(c2ccccc2)=N/C1=C/c1cccc(OC(=O)c2cccs2)c1 6.35%
COc1cc(/C=C2/C(=O)NN(c3ccccc3)C2=O)cc(Br)c1O -40.3%
Cc1cc(/C=C2\C(=O)NN(c3ccccc3)C2=O)c(C)n1-c1ccccc1O 2.89%
COc1ccc(-n2c(C)cc(/C=C3\C(=O)NN(c4ccccc4)C3=O)c2C)cc1 3.87%
COc1cccc(/C=C2/NC(=O)N(CC(=O)Nc3ccc(C)cc3)C2=O)c1OCc1cccc(C(=O)O)c1 -3.96%
Cc1ccc2nc(-c3ccccc3)cc(C(=O)N3CCc4ccccc4C3)c2c1 -5.47%
NC(N)=N/N=C/c1ccc(OCc2ccccc2Cl)cc1 -0.7%
Cc1ccc(-c2nc3c(c(=O)c4ccccc4n3C)c(=O)n2-c2ccc(F)cc2)cc1 0.78%
CCc1ccc(C(=O)C(C)OC(=O)c2nc3nc(C)cc(C)n3n2)cc1 (configuration not stated) -7.33%
